Shn3 3UTR inh: reduction of Shn3 3'UTR firefly luciferase signal, primary screen, Schnurri-3 inhibitor project, cell-based, Clone20 osteoblasts, set 2; Clone20 osteoblast Shn3 3'UTR firefly luciferase, 24 h; inhibition, % at 12.5 µM; hit rate 0.52% among 360,000;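 active means mean inhibition of at least 75% with every replicate also reaching 75%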
HIF-2a block: HIF-2a reporter inhibitors, primary screen, luminescence, 786-0 RCC cells; 786-0 RCC cells HIF-2a reporter, luciferase luminescence, overnight; inhibition, % at 18.8 µM; hit rate 0.72% among 360,000; AID 624352, 2012;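 active means inhibition of the luminescence signal of 40% or more relative to plate controls, in a single-dose primary screen at 18.75 µM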
Peg3 prom inh: Peg3 promoter-driven luciferase inhibitors, primary screen, cell-based, HeLa, luciferase luminescence | inhibition, % at 20 µM | hit rate 1.7% among 360,000 | HeLa PEG-Prom luciferase reporter, overnight;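 active means inhibition of at least 50% at 20 µM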
TRPM1 prom inh: inhibitors of MITF-dependent TRPM1 promoter reporter, primary screen, cell-based, SK-MEL-5, single point, luciferase; SK-MEL-5 TRPM1 promoter luciferase, 24 h; inhibition, % at 12.5 µM; hit rate 0.83% among 330,000;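 active means mean inhibition across replicates of 60% or more, whatever share of single replicates reaches that level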
KKLEB tox: cytotoxicity in KKLEB CF airway cells, primary screen, cytotoxicity control for CF NF-kB inhibitor project, cell-based, uHTS, fluorescence assay plates; activity change (cytotoxicity), % at 5 µM; KKLEB CF airway cells viability, ATPlite luminescence, overnight; hits give low values; cells stimulated with P. aeruginosa culture filtrate; hit rate 0.36% among 360,000;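 active means corrected activity change at or below -50% at 5 µM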
CF NFkB block: inhibitors of PAF-induced NF-kB signaling, primary screen, cell-based, GFP fluorescence, uHTS. KKLEB NF-kB-GFP reporter, GFP fluorescence overnight. hit rate 0.86% among 360,000. inhibition, % at 5 µM. AID 588850, 2011;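 active means at least 50% inhibition at 5 µM, scaled per plate between neutral and stimulator controls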;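 further: PAF is a Pseudomonas aeruginosa culture filtrate used as stimulus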
Of the large screens only hits and unclear results are named; the others gave an inactive call; ! = a repeat was not active. A selection: hits, their analogues and other compounds. The true share with any hit is near 2.8%.

CC1=C(C(=O)N(C(C)C)C(C)C)CC(CC(=O)NCc2cccs2)C(=O)N1CCC1=CCCCC1 (stereo not drawn)	none (no result: TRPM1 prom inh)
CN(C)CCCN1c2ccc3ccccc3c2Sc2cccc(Cl)c21	none
Cc1c(CCOC(=O)CC23CC4CC(CC(C4)C2)C3)sc[n+]1CC(=O)c1ccccc1	Peg3 prom inh 62
CS(=O)(=O)c1ccc(Sc2nc3ccccc3[nH]2)c([N+](=O)[O-])c1	none
Cc1ccc2[nH]c(=O)c(CN(CCCN(C)C)C(=S)NCCc3ccccc3)cc2c1	Peg3 prom inh 56.2
O=C(C[C@H]1C/C=C\C[C@H](NC(=O)OCC2c3ccccc3-c3ccccc32)C(=O)O[C@H](c2ccccc2)CNC1=O)N[C@H](CO)Cc1ccccc1	Peg3 prom inh 87, KKLEB tox -96, CF NFkB block 86
COc1cc2ccccc2cc1C(=O)Nc1ccc(N2CCN(C(=O)C(C)C)CC2)cc1	Peg3 prom inh 77
O=C(Nc1nccs1)c1cc(-c2ccccn2)nc2c(Cl)cccc12	none
O=C(CC1Nc2ccccc2NC1=O)Nc1ccc2c(c1)OCO2 (stereo not drawn)	none
C=CCNC(=O)c1oc2ccc(S(=O)(=O)N3CCC4(CC3)OCCO4)cc2c1C	none
O=[N+]([O-])c1ccc(N2CCNCC2)cc1Sc1nc2ccccc2[nH]1	none
CCCC(=O)NC(c1ccco1)c1cc(Cl)c2cccnc2c1O (stereo not drawn)	Peg3 prom inh 68.7
C/C(=N\OCC(=O)OCC(=O)NC(=O)c1ccccc1)c1ccc2c(c1)OCO2	none
COc1cc(C(=O)ON=C2C3CC4CC(C3)CC2C4)cc(OC)c1OC	Peg3 prom inh 76
CC(C)CC1C(=O)N(Cc2cn(Cc3ccco3)nn2)CCS(=O)(=O)N1Cc1ccc(-c2ccccc2)cc1 (stereo not drawn)	none (no result: TRPM1 prom inh)
O=S(=O)(c1ccc(Cl)c(Cl)c1)c1snnc1-c1ccccc1	Shn3 3UTR inh inconclusive, HIF-2a block 77, Peg3 prom inh 73, TRPM1 prom inh 88, CF NFkB block 56
Cc1csc(N/N=C/c2ccccn2)n1	none
CN1CCN(Cc2nc3ccccc3c(=O)n2Cc2nc(-c3cccc([N+](=O)[O-])c3)cs2)CC1	Peg3 prom inh 50
CN1CCN(Cc2nc3ccccc3c(=O)n2Cc2nc(-c3ccccc3F)cs2)CC1	none
COc1ccc(Cl)cc1S(=O)(=O)NC(C)c1cnn(-c2ccccn2)c1C (stereo not drawn)	none (no result: TRPM1 prom inh)
CCC(O)C1CCN(C(=O)c2cc(COc3ccc4ncccc4c3)on2)CC1 (stereo not drawn)	Shn3 3UTR inh 88
CN(Cc1ccccc1)C(=O)COC(=O)CCC(=O)c1ccc(Cl)cc1	none
O=C(Nc1ccc(OC(F)(F)F)cc1)c1[nH]ncc1[N+](=O)[O-]	TRPM1 prom inh 70
COc1ccc(Br)cc1CSC(=N)N	none
C/C(=C\c1ccco1)CN1CCN(Cc2ccc(C)o2)C(CCO)C1 (stereo not drawn)	none
CCCCN(CCCC)C(=S)N/N=C/c1c(C)[nH]n(-c2ccccc2)c1=O	Peg3 prom inh 72
CCCC(=O)OCCNc1cc(SCc2ccco2)c2nonc2c1[N+](=O)[O-]	none
O=C(CNC(=O)c1cccs1)Nc1ccncc1	none
COc1ccc(CCn2c(C)cc(C(=O)CCl)c2C)cc1OC	Peg3 prom inh 61
C=C(C)c1nc(Oc2ccccc2)nc(Oc2ccccc2)n1	Peg3 prom inh 106, TRPM1 prom inh inconclusive
C[C@H]1COC(=O)[C@H](NC(=O)OCC2c3ccccc3-c3ccccc32)C/C=C\C[C@H](CC(=O)N(CCO)Cc2ccccc2)C(=O)N1	Shn3 3UTR inh inconclusive
Cc1ccc(S(=O)(=O)Nc2ccc(NC(=O)Nc3cccc(C(F)(F)F)c3)cc2)cc1	Peg3 prom inh 96
CC(=O)c1ccc(N(C(=O)CNC(=O)c2cccs2)C(C(=O)NCC2CCCO2)c2ccccc2)cc1 (stereo not drawn)	Peg3 prom inh 94
CC(C)CCN1CCN(Cc2nc(-c3ccc(F)cc3)cs2)CC1CCO (stereo not drawn)	none
CC(/C=N/NC(=O)c1cc(-c2ccncc2)nc2ccccc12)=C\c1ccco1	TRPM1 prom inh 68
CC(=O)Nc1ccc(NC2=C/C(=N/S(=O)(=O)c3cccs3)c3ccccc3C2=O)cc1	Shn3 3UTR inh 96, TRPM1 prom inh 102, CF NFkB block 81
CN(C)CCNCCCNc1c2ccccc2nc2cccc([N+](=O)[O-])c12	Peg3 prom inh 98, TRPM1 prom inh 103
CSc1ccc2c(c1)C(N1CCN(C)CC1)Cc1ccc(F)cc1S2 (stereo not drawn)	Peg3 prom inh 115 (no result: TRPM1 prom inh)
Cn1ncc2c(N3CCN(c4ccccc4F)CC3)ncnc21	none
Cc1ccc(-n2nc3c([n+]2[O-])CCc2c-3no[n+]2[O-])cc1	Shn3 3UTR inh 90
CCN1C/C(=C\c2cccc([N+](=O)[O-])c2)C(=O)/C(=C/c2cccc([N+](=O)[O-])c2)C1	Shn3 3UTR inh 95, HIF-2a block 97, Peg3 prom inh 105, TRPM1 prom inh 93, KKLEB tox -57, CF NFkB block 94
Clc1ccc2c(c1)C(N1CCNCC1)Cc1ccccc1S2 (stereo not drawn)	Peg3 prom inh 104, TRPM1 prom inh 94
CC1CN(c2sc(S(C)(=O)=O)nc2S(=O)(=O)c2ccc(Cl)cc2)CC(C)O1 (stereo not drawn)	none
CCOc1cc(C(=O)CSc2nnc(CNc3ccc(Cl)cc3)o2)ccc1NC(=O)CC	Shn3 3UTR inh 84, Peg3 prom inh 66, TRPM1 prom inh 85
O=C(NCc1ccccn1)c1ccc(CNS(=O)(=O)c2ccc(F)cc2)cc1	none
CCN(Cc1ccccc1)C(=O)Cn1c(=O)n(CC(=O)N2CCCCC2)c(=O)c2sccc21	none
Cc1[nH]n(-c2ccccc2)c(=O)c1N=Nc1cccc(C(=O)O)c1	HIF-2a block 64, Peg3 prom inh 64, TRPM1 prom inh inconclusive
C#CCOCCOCCOCCNc1nc(N2CCN(C(=O)CCCCCCCCCCNC(=O)[C@@H](CCSC)n3cc(CCO)nn3)CC2)nc(N2CCN(C(=O)CCCCCCCCCCNC(=O)[C@H]([C@@H](C)CC)n3cc(CCCCN=C(N)N)nn3)CC2)n1	TRPM1 prom inh 62.7
COc1ccc(N2CCN(C(=O)c3cn(CC4CCCCC4)nn3)CC2)cc1	none
Cc1cccc(OCC(=O)Nc2nccs2)c1C	none
CCOCCCn1c(=S)[nH]c2cc(C(=O)NC3CCCC(C)C3C)ccc2c1=O (stereo not drawn)	none
O=C(Nc1cccc(F)c1)c1c(O)c2ccccc2[nH]c1=O	none
Cc1nc2cc(C)c(C)cc2s1	none
Cc1ccccc1N1CC(O)(c2cccs2)[N+]2=C1CCCC2 (stereo not drawn)	none
